High-throughput results as filed in PubChem BioAssay.
An excerpt weighted towards active compounds, which were near 0.81% of everything screened.
RE007 growth inh = qHTS Assay for Inhibitors of the HIV-1 protein Vpr; S. pombe RE007 Vpr strain, BacTiter-Glo ATP luminescence, 24 h; Potency, µM (doses to about 92.2 µM), without a hit: at the top dose activity change, negative = less growth, actives largely listed as inhibitors; actives 0.21% (n = 360,000); AID 651644, 2012; active = well fitted falling curve with a large enough effect; inconclusive = small, poorly fitted or top-dose-only effect; inactive = no such curve, though single readings can be large or run the other way; note: % is set by controls: 0 for no effect and ±100 for the full control effect; nearly all actives have a fitted effect of over 50% in size
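Fission yeast RE007 carrying one integrated HIV-1 vpr copy, seeded at OD 0.01 in PMG+AL medium with 23 nL pinned compound. Grown 24 h at 30 degrees; viability read by BacTiter-Glo luminescence after 5 min.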
AMA1 RON2 block = qHTS for Inhibitors of AMA1-RON; Towards Development of Antimalarial Drug Lead: Primary Screen; Plasmodium falciparum AMA1 (3D7) - RON2 peptide interaction; AlphaScreen AMA1-biotinylated RON2 peptide binding; Potency, µM (titrated, usually from 58.2 µM), without a hit: top-dose activity change, negative = inhibition, actives largely listed as inhibitors; actives 0.2% (n = 360,000);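 note: 0% = vehicle wells and -100% = peptide control; nearly all actives have a fitted effect of over 45% in size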
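AMA1 (3D7) with his tag at 25 nM final met compounds first, then biotinylated RON2 peptide at 25 nM; detection used donor plus acceptor beads, 10 µg/mL apiece, read by AlphaScreen after 30 min at room temperature.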
SARS PLpro yeast = qHTS of Yeast-based Assay for SARS-CoV PLP. S. cerevisiae expressing SARS-CoV PLpro, growth rescue. Potency, µM (doses to about 32.9 µM), without a hit: top-dose activity, positive = growth rescue, hits mostly activators. actives 0.19% (n = 330,000); calls by dose curve; note: 0% is about no effect; nearly all actives have a fitted effect of over 55% in size
TbPYK inhibitor = qHTS of Trypanosoma Brucei Inhibitors; pyruvate kinase (Trypanosoma brucei), Q57TT1; actives 0.12% (n = 410,000); Potency, µM (series often up to 76.8 µM), inactives show at the highest dose activity, negative = inhibition, usual class: inhibitors; TbPYK enzyme, Kinase-Glo Plus ATP luminescence, 45 min; note: % is set by controls: 0 for no effect and ±100 for the full control effect; nearly all actives have a fitted effect of over 50% in size
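Enzyme and substrate buffer are dispensed first and compound is pin-transferred. ADP at 130 uM final then starts the reaction, which runs 45 min at room temperature. Detection reagent is added for 10 min before luminescence is imaged.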
LmPK inh = qHTS Assay for Inhibitors of Leishmania Mexicana Pyruvate Kinase (LmPK); AID 1721, 2009; Potency, µM (highest dose often 57.5 µM), inactives show at the top dose activity change, negative = inhibition, hits mostly inhibitors; purified LmPK, Kinase-Glo ATP luminescence, 1 h; actives 0.37% (n = 290,000); note: % is set by controls: 0 for no effect and ±100 for the full control effect
Target sequence (Q27686 whole entry, looked up): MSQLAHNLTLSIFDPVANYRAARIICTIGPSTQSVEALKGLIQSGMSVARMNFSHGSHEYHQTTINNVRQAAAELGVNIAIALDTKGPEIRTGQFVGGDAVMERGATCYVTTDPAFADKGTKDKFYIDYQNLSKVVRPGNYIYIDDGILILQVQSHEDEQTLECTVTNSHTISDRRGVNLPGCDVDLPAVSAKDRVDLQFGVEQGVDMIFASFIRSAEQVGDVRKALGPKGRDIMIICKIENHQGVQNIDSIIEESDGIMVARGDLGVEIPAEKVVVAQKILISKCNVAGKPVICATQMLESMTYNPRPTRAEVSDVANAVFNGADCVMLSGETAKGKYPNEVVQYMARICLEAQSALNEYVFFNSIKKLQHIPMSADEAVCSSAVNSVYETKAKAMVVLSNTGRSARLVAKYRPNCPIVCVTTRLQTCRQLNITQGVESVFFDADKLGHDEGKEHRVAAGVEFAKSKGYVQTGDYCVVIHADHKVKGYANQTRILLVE
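Purified LmPK (0.1 nM) converted ADP (0.1 mM) to ATP with PEP (0.5 mM) in imidazole buffer pH 7.2 with KCl and MgCl2, 1 h at room temperature. ATP was read by Kinase-Glo luminescence; data normalized to uninhibited and no-enzyme controls.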
Starred values were filed as active, the others as inactive; ? = inconclusive; . = no result given; [ ] = remark or other dose. Unless noted, calls come from the whole dose curve; as a rule, active = well fitted curve in the direction sought with a large enough effect; inconclusive = small, poorly fitted or top-dose-only effect, or another doubt; inactive = no such curve, though single readings can be large; an effect the other way counts as inactive or inconclusive. Potency is the fitted concentration of half-maximal effect.

SMILES	RE007 growth inh	AMA1 RON2 block	SARS PLpro yeast	TbPYK inhibitor	LmPK inh
CN(C)c1ccc(C(=O)c2ccc(N(C)C)cc2)cc1	1%	-11%	-14%	0%	-2%
Cc1ccc(OCC(=O)Nc2ccc(Cl)c(-c3nc4ncccc4o3)c2)cc1C	.	.	.	5%	.
COC(=O)c1sccc1S(=O)(=O)Nc1ccc(S(N)(=O)=O)cc1	-6%	-16%	1%	-3%	-1%
COc1ccccc1OCc1ccc(C(=O)N(C)c2ccccc2)o1	-10%	6%	-1%	5%	-5%
Oc1ccc(C=NNc2ccccn2)c(O)c1	-24%	-9%	.	-8%	.
Oc1ccc2c3c1O[C@H]1[C@@H](O)C=CC4[C@@H](C2)NCC[C@@]341 (some centres not stated)	.	.	.	-2%	.
COC(=O)c1ccc(COC(=O)CNC(=O)c2cccs2)cc1	12%	7%	28%	3%	-3%
Cc1cccc(C)c1NC(=O)CN(CC(=O)O)CC(=O)O	.	.	.	-2%	.
O=C(CNC(=O)c1cccc(Br)c1)N/N=C/c1cccs1	1%	7%	2%	-1%	0%
O=C(NCCCOc1ccc([N+](=O)[O-])cc1Cl)OCc1ccccc1	-18%	2%	.	-6%	.
O=C1C=CC(=O)N1c1ccc2c(c1)Cc1cc(F)ccc1-2	2.8µM*	-8%	.	?	.
O=C1c2sc3nc4n(c(=O)c3c2CCC1Br)CCCCC4 (configuration not stated)	2%	6%	-15%	?	28µM*
N=C1/C(=C/c2coc3ccccc3c2=O)C(=O)N=C2SC(c3ccco3)=NN12	10µM*	30%	1%	-6%	7%
O=C(Nc1ccccc1)c1cn2ccccc2n1	-18%	-7%	-4%	-22%	16µM*
COc1ccc(/C=N\N2CCN(Cc3ccccc3Cl)CC2)cc1	?	15%	-1%	14%	-6%
Cc1ccc(/C=N/NC(=O)c2cc(C)oc2C)cc1	-26%	-6%	-2%	-2%	13µM*
CCOc1cc(/C=N/Nc2nn3cnnc3c3ccccc23)ccc1O	-7%	59%	-1%	0%	16µM*
CC(C)c1ccc(NC(=O)C2CCCN(S(=O)(=O)c3ccc4[nH]c(=O)oc4c3)C2)cc1 (configuration not stated)	.	.	.	-9%	.
COc1ccc(Nc2nc(Nc3ccc(OC)cc3OC)nc(N3CCN(C)CC3)n2)c(OC)c1	-9%	?	-8%	-3%	2%
Cc1ccccc1OCc1nc2ccccc2c(=O)n1/N=C/c1c[nH]c2ccccc12	-2%	-23%	10%	14%	1%
CCN(CC(=O)Nc1ccc(C)c(F)c1)CC(=O)NC(C)(C)C	6%	2%	2%	-2%	-3%
O=C(Oc1ccc(OC(=O)c2ccncc2)cc1)c1ccncc1	15%	-1%	.	-5%	.
C=C1c2cccc(O)c2C(=O)C2C(=O)[C@]3(O)C(=O)C(C(N)=O)C(=O)[C@@H](N(C)C)[C@@H]3[C@@H](O)[C@H]12 (some centres not stated)	-2%	0.89µM*	17%	?	.
CCc1cccc(NC(c2ccccc2)c2nnc(-c3ccccc3F)o2)c1 (configuration not stated)	.	.	.	1%	.
O=S1(=O)C=C(Sc2nnc(-c3ccccc3)o2)c2ccccc21	10µM*	2%	-20%	?	0%
CNc1ccc(C=C2C=Cc3ccccc32)cc1	?	25µM*	.	-2%	.
Oc1c(Cl)cccc1Cc1cc(Cl)cc(Cl)c1O	35µM*	-15%	.	-8%	.
COc1ccc(-n2c(=O)c3c(c4cc(OC)ccc4n3C)n(Cc3c(F)cccc3Cl)c2=O)cc1	.	.	.	4%	.
